Data reported in the supplement of paper PMC11732987, “Enantioselective OTUD7B fragment discovery through chemoproteomics screening and high-throughput optimisation” (Communications Chemistry, 2025).

Assays:
Assay in all cases: log2 ratio of Biotin-Ahx-Ub-VS probe labelling (fragment/DMSO); higher = less target engagement (more negative = stronger competition), active = hit call of the paper (q ≤ 0.05, log2 ratio ≤ -1)
Settings in all cases: compound concentration: 200 uM; treatment time: 3 h
USP19 = molecular target: T1, USP19 (UniProt O94966)
T1 sequence (whole entry): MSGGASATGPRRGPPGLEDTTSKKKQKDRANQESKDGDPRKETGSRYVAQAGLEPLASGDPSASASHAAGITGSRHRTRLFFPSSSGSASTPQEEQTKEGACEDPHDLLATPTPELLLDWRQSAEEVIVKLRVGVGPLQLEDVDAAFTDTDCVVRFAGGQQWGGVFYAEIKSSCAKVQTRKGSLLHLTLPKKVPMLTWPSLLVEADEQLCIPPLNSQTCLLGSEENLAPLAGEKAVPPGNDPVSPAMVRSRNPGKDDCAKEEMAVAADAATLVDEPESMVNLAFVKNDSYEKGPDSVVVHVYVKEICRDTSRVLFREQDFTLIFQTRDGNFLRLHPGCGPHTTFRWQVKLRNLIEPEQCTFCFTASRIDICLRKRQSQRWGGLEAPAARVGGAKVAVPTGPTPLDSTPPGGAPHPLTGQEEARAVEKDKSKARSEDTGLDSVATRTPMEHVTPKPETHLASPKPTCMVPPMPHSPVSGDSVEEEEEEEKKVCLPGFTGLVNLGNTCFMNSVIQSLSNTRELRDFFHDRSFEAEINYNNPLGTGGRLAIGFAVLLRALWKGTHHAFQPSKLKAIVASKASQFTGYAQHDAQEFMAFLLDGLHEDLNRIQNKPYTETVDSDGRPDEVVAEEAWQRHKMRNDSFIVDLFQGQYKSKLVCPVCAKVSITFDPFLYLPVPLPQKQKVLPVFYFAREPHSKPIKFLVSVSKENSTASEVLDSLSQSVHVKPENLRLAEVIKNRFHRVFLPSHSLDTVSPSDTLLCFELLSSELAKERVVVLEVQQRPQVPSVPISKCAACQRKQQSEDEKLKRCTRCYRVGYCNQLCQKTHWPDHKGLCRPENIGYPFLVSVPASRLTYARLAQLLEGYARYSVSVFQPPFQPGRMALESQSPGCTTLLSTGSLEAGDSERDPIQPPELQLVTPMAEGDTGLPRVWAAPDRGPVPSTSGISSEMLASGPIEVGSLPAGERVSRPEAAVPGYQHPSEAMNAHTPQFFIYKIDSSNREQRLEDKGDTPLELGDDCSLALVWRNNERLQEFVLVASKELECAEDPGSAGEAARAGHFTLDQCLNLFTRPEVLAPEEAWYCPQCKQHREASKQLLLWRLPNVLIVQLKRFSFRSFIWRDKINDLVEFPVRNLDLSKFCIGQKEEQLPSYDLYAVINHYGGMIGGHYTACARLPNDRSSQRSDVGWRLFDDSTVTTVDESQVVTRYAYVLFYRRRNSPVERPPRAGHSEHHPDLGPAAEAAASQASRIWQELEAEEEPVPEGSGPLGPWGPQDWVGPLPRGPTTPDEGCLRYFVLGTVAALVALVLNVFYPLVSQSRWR
How it was run: (§1)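 Average log2 ratios of fragment over vehicle were obtained by unpaired t-test from global-median-normalised Spectronaut label-free quantities. Proteins with ≥2 unique peptides were included. HEK293T lysate (495 µg per sample) was treated in triplicate with fragment at 200 µM or vehicle for 3 h, then with Biotin-Ahx-Ub-VS at 0.5 µM final for 1 h, and labelled DUBs were NeutrAvidin-enriched and run by diaPASEF LC-MS/MS.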

USP22 = molecular target: T2, USP22 (UniProt Q9UPT9)
T2 sequence (whole entry): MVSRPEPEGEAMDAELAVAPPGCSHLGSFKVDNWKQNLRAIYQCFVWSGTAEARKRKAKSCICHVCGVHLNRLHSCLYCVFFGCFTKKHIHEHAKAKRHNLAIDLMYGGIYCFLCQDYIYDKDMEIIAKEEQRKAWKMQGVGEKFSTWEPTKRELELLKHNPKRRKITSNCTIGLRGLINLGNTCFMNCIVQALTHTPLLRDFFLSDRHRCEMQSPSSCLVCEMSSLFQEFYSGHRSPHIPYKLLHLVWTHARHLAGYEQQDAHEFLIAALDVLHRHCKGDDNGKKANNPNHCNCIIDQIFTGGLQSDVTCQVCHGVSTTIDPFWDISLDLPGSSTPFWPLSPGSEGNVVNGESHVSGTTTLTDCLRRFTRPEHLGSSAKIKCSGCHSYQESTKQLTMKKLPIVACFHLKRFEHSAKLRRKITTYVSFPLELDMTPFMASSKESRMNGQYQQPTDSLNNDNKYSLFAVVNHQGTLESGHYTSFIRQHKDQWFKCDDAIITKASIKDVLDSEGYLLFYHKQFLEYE
How it was run: as §1

USP24 = USP24 (UniProt Q9UPU5)
Chain of USP24 (Q9UPU5 whole entry): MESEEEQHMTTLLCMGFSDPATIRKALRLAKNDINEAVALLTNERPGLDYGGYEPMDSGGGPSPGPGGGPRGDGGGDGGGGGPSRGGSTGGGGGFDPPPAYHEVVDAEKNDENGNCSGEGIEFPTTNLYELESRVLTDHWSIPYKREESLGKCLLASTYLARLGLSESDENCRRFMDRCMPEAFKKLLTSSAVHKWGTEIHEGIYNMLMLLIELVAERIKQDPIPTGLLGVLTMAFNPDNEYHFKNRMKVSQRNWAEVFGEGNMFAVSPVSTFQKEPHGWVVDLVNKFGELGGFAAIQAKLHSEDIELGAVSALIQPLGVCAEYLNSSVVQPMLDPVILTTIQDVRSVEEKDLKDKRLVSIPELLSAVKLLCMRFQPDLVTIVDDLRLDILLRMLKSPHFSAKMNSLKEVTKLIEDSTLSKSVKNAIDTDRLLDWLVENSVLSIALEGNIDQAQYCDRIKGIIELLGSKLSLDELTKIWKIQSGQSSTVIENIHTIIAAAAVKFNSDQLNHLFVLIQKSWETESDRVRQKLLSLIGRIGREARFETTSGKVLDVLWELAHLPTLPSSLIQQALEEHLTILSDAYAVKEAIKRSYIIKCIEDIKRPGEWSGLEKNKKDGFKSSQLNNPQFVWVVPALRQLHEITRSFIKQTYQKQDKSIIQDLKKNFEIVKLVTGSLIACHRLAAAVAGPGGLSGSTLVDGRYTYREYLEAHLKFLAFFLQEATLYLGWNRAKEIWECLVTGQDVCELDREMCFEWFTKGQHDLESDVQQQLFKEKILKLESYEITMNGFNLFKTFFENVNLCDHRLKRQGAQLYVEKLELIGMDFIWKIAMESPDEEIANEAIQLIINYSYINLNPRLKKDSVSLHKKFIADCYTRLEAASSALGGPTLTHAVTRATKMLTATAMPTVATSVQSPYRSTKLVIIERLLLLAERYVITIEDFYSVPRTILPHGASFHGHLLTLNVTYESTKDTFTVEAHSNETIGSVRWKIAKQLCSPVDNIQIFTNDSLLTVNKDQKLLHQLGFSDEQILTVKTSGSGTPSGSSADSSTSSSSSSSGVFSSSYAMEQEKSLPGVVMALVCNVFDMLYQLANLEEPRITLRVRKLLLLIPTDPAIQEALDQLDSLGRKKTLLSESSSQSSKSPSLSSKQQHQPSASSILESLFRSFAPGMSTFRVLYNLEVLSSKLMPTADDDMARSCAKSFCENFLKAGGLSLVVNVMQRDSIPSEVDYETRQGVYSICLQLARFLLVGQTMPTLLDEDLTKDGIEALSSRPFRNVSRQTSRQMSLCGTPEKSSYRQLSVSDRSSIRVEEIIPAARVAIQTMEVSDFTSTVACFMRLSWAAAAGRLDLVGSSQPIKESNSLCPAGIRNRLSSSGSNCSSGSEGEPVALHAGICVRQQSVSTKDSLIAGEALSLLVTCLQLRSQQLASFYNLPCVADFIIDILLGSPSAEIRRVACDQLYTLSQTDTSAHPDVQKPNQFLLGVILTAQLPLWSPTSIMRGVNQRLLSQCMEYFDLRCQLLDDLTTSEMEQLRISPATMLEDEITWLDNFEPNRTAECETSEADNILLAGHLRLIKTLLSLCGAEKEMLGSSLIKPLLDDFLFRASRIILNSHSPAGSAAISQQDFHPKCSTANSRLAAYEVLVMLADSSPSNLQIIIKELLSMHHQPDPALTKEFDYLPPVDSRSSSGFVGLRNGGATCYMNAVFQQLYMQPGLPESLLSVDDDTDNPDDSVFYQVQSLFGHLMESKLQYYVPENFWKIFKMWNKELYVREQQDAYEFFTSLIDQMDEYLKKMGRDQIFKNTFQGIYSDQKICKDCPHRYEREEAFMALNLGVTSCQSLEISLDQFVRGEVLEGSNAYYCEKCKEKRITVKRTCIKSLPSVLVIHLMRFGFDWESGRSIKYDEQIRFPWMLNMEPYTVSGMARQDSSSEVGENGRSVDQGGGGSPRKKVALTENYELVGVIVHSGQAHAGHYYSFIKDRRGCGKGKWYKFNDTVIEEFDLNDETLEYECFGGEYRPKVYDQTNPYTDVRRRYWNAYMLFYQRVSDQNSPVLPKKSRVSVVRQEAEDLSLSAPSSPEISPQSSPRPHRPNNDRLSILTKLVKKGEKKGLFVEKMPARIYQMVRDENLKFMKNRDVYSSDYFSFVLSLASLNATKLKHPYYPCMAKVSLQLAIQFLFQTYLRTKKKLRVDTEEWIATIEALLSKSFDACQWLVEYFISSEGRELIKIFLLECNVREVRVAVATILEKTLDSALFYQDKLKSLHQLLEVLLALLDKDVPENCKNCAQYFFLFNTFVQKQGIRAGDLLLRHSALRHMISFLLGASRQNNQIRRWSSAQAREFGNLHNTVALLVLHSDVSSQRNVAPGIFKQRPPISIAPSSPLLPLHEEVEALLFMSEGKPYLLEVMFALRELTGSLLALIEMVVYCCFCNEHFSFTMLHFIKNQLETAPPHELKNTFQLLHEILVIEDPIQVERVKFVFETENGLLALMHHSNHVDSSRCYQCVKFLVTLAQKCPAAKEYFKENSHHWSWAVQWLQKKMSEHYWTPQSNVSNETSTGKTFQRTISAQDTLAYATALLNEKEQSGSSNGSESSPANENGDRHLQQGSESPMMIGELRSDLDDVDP
How it was run: as §1

USP25 = molecular target: T3, USP25 (UniProt Q9UHP3)
T3 sequence (whole entry): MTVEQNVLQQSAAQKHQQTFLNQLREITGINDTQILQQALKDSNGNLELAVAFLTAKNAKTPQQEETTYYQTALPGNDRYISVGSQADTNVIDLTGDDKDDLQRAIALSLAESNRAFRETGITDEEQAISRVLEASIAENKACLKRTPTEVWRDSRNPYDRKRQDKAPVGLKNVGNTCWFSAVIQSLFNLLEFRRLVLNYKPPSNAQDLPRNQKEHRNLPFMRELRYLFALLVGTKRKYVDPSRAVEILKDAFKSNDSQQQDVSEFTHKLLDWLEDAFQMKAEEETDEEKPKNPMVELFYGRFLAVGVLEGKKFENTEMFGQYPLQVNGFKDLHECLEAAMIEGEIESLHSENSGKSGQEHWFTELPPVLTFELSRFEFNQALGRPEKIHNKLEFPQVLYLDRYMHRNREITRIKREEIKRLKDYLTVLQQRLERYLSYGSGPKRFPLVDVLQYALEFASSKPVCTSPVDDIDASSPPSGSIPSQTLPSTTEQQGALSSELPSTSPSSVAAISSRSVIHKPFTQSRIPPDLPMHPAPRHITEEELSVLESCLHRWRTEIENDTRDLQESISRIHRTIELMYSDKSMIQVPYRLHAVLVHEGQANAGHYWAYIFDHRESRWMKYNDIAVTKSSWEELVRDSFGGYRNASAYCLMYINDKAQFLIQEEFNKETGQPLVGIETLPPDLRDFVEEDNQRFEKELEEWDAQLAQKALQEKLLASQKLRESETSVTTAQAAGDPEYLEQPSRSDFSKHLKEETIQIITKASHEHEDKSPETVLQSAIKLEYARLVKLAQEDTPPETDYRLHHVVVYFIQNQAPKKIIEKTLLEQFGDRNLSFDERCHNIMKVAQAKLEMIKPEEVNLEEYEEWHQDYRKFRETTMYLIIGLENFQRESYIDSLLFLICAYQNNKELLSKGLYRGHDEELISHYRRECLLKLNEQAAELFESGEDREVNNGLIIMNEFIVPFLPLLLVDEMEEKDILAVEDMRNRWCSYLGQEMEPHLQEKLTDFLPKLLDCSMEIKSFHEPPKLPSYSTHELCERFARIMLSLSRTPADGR
How it was run: as §1

USP28 = molecular target: T4, USP28 (UniProt Q96RU2)
T4 sequence (whole entry): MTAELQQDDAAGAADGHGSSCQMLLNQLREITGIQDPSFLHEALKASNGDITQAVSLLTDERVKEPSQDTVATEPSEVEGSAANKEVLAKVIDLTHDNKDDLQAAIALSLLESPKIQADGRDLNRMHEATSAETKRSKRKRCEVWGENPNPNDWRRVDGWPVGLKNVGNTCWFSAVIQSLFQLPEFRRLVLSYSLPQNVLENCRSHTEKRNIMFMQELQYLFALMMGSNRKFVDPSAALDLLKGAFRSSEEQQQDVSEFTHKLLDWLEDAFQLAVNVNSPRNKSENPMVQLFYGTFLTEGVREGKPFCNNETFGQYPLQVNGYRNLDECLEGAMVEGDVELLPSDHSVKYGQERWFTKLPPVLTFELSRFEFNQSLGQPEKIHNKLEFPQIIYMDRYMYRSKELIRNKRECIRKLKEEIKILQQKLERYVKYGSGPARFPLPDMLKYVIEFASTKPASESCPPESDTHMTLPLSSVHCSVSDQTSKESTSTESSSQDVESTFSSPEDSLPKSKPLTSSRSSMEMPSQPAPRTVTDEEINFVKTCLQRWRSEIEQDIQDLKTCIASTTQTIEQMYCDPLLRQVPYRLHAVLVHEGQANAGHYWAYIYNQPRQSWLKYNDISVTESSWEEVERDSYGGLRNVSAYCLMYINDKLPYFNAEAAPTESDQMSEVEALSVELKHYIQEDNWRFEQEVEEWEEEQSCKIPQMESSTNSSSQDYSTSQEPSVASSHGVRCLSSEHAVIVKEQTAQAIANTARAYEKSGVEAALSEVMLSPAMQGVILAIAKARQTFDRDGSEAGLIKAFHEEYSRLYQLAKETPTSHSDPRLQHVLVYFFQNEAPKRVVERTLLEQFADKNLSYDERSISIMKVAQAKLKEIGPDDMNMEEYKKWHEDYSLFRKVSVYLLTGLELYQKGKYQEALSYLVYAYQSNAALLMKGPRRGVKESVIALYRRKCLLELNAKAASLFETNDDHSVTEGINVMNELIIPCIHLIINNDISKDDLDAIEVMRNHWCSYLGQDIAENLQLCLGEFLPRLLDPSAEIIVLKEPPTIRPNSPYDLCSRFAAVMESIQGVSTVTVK
How it was run: as §1

Measured: log2 ratio of Biotin-Ahx-Ub-VS probe labelling

O=C(O)C1Cc2ccccc2CN1C(=O)CCl (stereo not given)
inactive: USP19 -0.32 | USP22 0.112 | USP24 -0.348 | USP25 -0.37 | USP28 -0.576
